Results filed as inconclusive are left out. Entries that show only a call come without a potency. Active and inactive are the calls of the source. The call rests on the fitted dose curve; in most records, active means well fitted curve in the direction sought with a large enough effect; inconclusive means small, poorly fitted or top-dose-only effect, or another doubt; inactive means no such curve, though single readings can be large; an effect the other way counts as inactive or inconclusive.

One assay relates to Nanoluciferase (engineered Oplophorus gracilirostris luciferase). The assay can be described thus: Primary Nanoluciferase (NLuc) qHTS assay for identification of artifact compounds. (AID 1845222).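 Further: NLuc secreted into diluted conditioned medium of S16 cells.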 Conditions: NLuc-conditioned medium, Nano-Glo luminescence, 5 min; series mostly up to 54.1 µM. In outline: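 Using secreted nanoluciferase in S16 culture medium (0.22 um filtered, 1:55 dilution), compounds were preincubated 15 min at RT. Signal was generated with Nano-Glo reagent (1:100) over 5 min.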
For orientation: In qHTS, concentration-response curves come from the screen itself.
As for `COc1cc2ncc(-c3ccccc3)nc2cc1OC`, the Potency result is “inactive”.
Same read-out and setting: the entry for `O=C(Nc1ccccc1C(=O)NC1CCCCNC1=O)c1cc2ccccc2s1` (stereo not drawn) is “inactive”; for `CN(C)C(=O)Nc1cccc(-c2ccc(N(C)C)cc2)c1` it is “inactive”.
Turning to `c1cc(NC2CCNCC2)nc(-c2cnc3ccccn23)c1`, the Potency entry was “inactive”.
Regarding `Cc1nc2cc(C(=O)NCc3ccccn3)nn2c(C)c1Cc1cccc(Cl)c1`, the Potency result was “inactive”.
Same read-out and setting: then `COc1cc(N(C)CCN(C)C)c(N)cc1Nc1nccc(-c2cn(C)c3ccccc23)n1`, with “inactive”; and `Cc1cc(N2CCOCC2)ccc1Nc1nc(NC2CCCCC2)c2[nH]cnc2n1`, with “inactive”; and `Cc1cc(-c2nc3cc(F)ccc3s2)ccc1NC(=O)[C@@H](N)CCCCN`, with “inactive”.
Same read-out and setting: the entry for `COc1ccnc(CS(=O)c2nc3cc(OC(F)F)ccc3[nH]2)c1OC` (stereo not drawn) is “inactive”.
As to `CCC(C(C)O)n1ncn(-c2ccc(N3CCN(c4ccc(OCC5COC(Cn6cncn6)(c6ccc(F)cc6F)C5)cc4)CC3)cc2)c1=O` (stereo not drawn), the Potency result was “inactive”.
On the same count and under the same terms, then `Nc1nc(Nc2ccc3c(c2)CCC(N2CCCC2)CC3)nn1-c1cc2c(nn1)-c1ccccc1CCC2` (stereo not drawn), with “inactive”; and `C=C1C(=O)O[C@H]2CC(=C)[C@H]3CC[C@@](C)(O)[C@@H]3CC12` (stereo partly drawn), with “inactive”.
On the same count and under the same terms, the entry for `Cn1cc(-c2cnn3c(N)c(Br)c(C4CCCNC4)nc23)cn1` (stereo not drawn) is “inactive”.

Tested on in the next assay: not listed separately
Nature of the assay: Primary redox qHTS assay for identification of artifact compounds. (AID 1845223). Conditions: Amplex Red/HRP redox cycling with DTT, fluorescence; series mostly up to 53.8 µM. Put shortly: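 Redox-cycling detection via DTT (250 uM final) oxidation coupled to Amplex Red (25 uM)/HRP (250 mU/mL) in HBSS. 15 min preincubation plus 30 min after DTT, room temperature. Ex/Em 525/598 nm; 4-parameter Hill fit against DMSO and 10 uM DA3003.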
`CCn1c(=O)c(-c2ccc(-c3cncs3)cc2Cl)cc2cnc(Nc3ccc(N4CCN(C)CC4)cc3)nc21`: the Potency entry was “inactive”.
`CC(=O)Nc1cccc(-c2csc(Nc3cc(C)ccn3)n2)c1`: the Potency entry is “inactive”.
For the molecule `CC1(C)CC[C@]2(C(=O)O)CC[C@]3(C)C(=CCC4[C@@]5(C)C[C@@H](O)[C@H](O)C(CO)(CO)C5CC[C@]43C)C2[C@@H]1O` (stereo partly drawn), the Potency result is “inactive”.
On the same count and under the same terms, then `O=C1C[C@]23C=CCN4CCC5c6cc7c(cc6N1[C@@]5(CC2)C43)OCO7` (stereo partly drawn), with “inactive”.
Still for that read-out and setting: then `CN(C)S(=O)(=O)c1ccc(NC(=S)N2CCC(C(O)(c3ccccc3)c3ccccc3)CC2)cc1`, with “inactive”; and `NS(=O)(=O)c1ccc(N2N=C(c3ccccc3)CC2c2ccccc2)cc1` (stereo not drawn), with “inactive”.
Turning to `C#CCNCc1cc2cc(OCc3ccccc3)ccc2[nH]1`, the Potency result is “inactive”.
Regarding `Nc1nc2c(s1)CCN(Cc1ccc(Cl)cc1)CC2`, the Potency result is “inactive”.
Turning to `Cc1nc2ccc(CN(C)c3ccc(C(=O)NC(CCC(=O)O)C(=O)O)s3)cc2c(=O)[nH]1` (stereo not drawn), the Potency result is “inactive”.
Consider `CCCCCc1ccc(/C=C/C(=O)Nc2cc(Cl)ccc2C(=O)O)cc1`, for which the Potency entry was “inactive”.
For `COC(=O)c1ccc2c(c1)[nH]c1ncnc(NCCCN3CCCCC3)c12`, the Potency entry was “inactive”.
Same read-out and setting: the entry for `CC(=O)Nc1nc(C)c(-c2nc(N3CCCC(O)C3)no2)s1` (stereo not drawn) is “inactive”; for `NC(=O)c1cccc2[nH]c(-c3ccc(C4CCCN4)cc3F)nc12` (stereo not drawn) it is “inactive”.
On the same count and under the same terms, the entry for `COc1cc(C2OC(c3ccc(OC)c(OC)c3)C(C)C2C)ccc1O` (stereo not drawn) is “inactive”; for `NCC1CCN(c2nccc(-c3ccc4ccccc4c3)n2)CC1` it is “inactive”; for `C[C@@H](c1ccc2nccn2c1)n1nnc2ncc(-c3cnn(C)c3)nc21` it is “inactive”.
With `Cc1cc(C)c2c(c1)C(N(Cc1cc(C(F)(F)F)cc(C(F)(F)F)c1)c1nnn(C)n1)CCCN2CC1CCC(C(=O)O)CC1` (stereo not drawn), the Potency result was “inactive”.
For the molecule `COc1cc(-c2cn(C3CCc4c(F)cccc4N(CC(F)(F)F)C3=O)nn2)ccc1-n1cnc(C)c1` (stereo not drawn), the Potency result is “inactive”.
In the case of `Cc1cc2occ(CN(C)CCN(C)Cc3cn(-c4cccc(C(F)(F)F)c4)c4ccccc34)c(=O)c2cc1C`, the Potency result was “inactive”.
For the molecule `C=CC(C)(C)C12CC3C(=O)N4C(CC5(C(C)(C)C=C)c6ccccc6NC45)C(=O)N3C1Nc1ccccc12` (stereo not drawn), the Potency entry is “inactive”.
In the case of `Cc1[nH]c(/C=C2\C(=O)Nc3cc(-c4ccccc4)ccc32)c(C)c1CCC(=O)O`, the Potency entry was “inactive”.
Same read-out and setting: then `CCN(CC)C(=O)C(c1ccccc1)N1CCN(c2ccc(NC(=O)c3ccccc3-c3cccnc3)cc2F)CC1` (stereo not drawn), with “inactive”; and `COc1cc2nc(N3CCN(C(=O)COc4c(OC)cccc4C(C)C)CC3)nc(N)c2cc1OC`, with “inactive”; and `C=CC(=O)N1CCCC(n2nc(-c3ccc(Oc4ccccc4)cc3)c3c(N)ncnc32)C1` (stereo not drawn), with “inactive”.
Same read-out and setting: then `COc1cc(C(=O)O)ccc1NC(=O)C1NC(CC(C)(C)C)C(C#N)(c2ccc(Cl)cc2F)C1c1cccc(Cl)c1F` (stereo not drawn), with “inactive”; and `COc1cc2ncc(-c3ccccc3)nc2cc1OC`, with “inactive”.
On the same count and under the same terms, then `O=C(Nc1ccccc1C(=O)NC1CCCCNC1=O)c1cc2ccccc2s1` (stereo not drawn), with “inactive”; and `CN(C)C(=O)Nc1cccc(-c2ccc(N(C)C)cc2)c1`, with “inactive”; and `c1cc(NC2CCNCC2)nc(-c2cnc3ccccn23)c1`, with “inactive”.
With `Cc1nc2cc(C(=O)NCc3ccccn3)nn2c(C)c1Cc1cccc(Cl)c1`, the Potency entry is “inactive”.
Turning to `COc1cc(N(C)CCN(C)C)c(N)cc1Nc1nccc(-c2cn(C)c3ccccc23)n1`, the Potency result was “inactive”.
The same measure, in the same setting: the entry for `CCC(C(C)O)n1ncn(-c2ccc(N3CCN(c4ccc(OCC5COC(Cn6cncn6)(c6ccc(F)cc6F)C5)cc4)CC3)cc2)c1=O` (stereo not drawn) is “inactive”; for `Nc1nc(Nc2ccc3c(c2)CCC(N2CCCC2)CC3)nn1-c1cc2c(nn1)-c1ccccc1CCC2` (stereo not drawn) it is “inactive”.
For `C=C1C(=O)O[C@H]2CC(=C)[C@H]3CC[C@@](C)(O)[C@@H]3CC12` (stereo partly drawn), the Potency entry is “inactive”.
In the case of `Cn1cc(-c2cnn3c(N)c(Br)c(C4CCCNC4)nc23)cn1` (stereo not drawn), the Potency entry was “inactive”.

The record behind these values is PubChem BioAssay (NCATS).
